NIH3T3 tox: NIH 3T3 cell cytotoxicity | NIH 3T3 viability, CellTiter-Glo ATP luminescence, 48-72 h | actives 4.3% (n = 94,000) | AID 1345082 | Potency, µM (series often up to 96.7 µM), for the others: top-dose activity change, negative = cytotoxicity, hits mostly inhibitors; also: nearly all actives have a fitted effect of over 55% in size
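Cytotoxicity is measured as loss of cellular ATP: NIH 3T3 cells (400/well) are exposed to compound for 48 or 72 hr at 37 °C, then CellTiter-Glo luminescence is imaged after 10 min at room temperature.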
GPT2 inhibitor: blocks human glutamate pyruvate transaminase 2. AID 1671188. actives 0.25% (n = 100,000). Recombinant GPT2, coupled pyruvate oxidase/HRP Amplex Red fluorescence. Potency, µM (titrated, usually from 57.7 µM), without a hit: at the highest dose activity change, negative = inhibition, usual class: inhibitors. Q8TD30; also: nearly all actives have a fitted effect of over 60% in size
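Recombinant GPT2 (10ng/uL) with 250uM a-KG and 2mM L-alanine, 30 min at room temperature, in HEPES pH 7.5 buffer. Pyruvate detected by pyruvate oxidase/HRP/Amplex Red fluorescence after 30 min in the dark; AOA (50uM) as positive control.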
FLuc inh: Photinus pyralis luciferase inhibition. Potency, µM (top dose mostly 115 µM), most hits filed as inhibitors. actives 2.5% (n = 76,000). purified P. pyralis luciferase, luminescence, biochemical. P08659; also: nearly all actives have a fitted effect of over 65% in size
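FLuc 10nM, D-luciferin 10uM, ATP 10uM, Mg acetate 10mM, Tris acetate pH 7.5, Tween/BSA; cpd qHTS; enzyme added last; CCD luminescence.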
hNpr1 antagonist: antagonists of human natriuretic peptide receptor Npr1 | P16066 | Potency, µM (titrated, usually from 46.3 µM), for the others: top-dose activity change, negative = inhibition, most hits filed as inhibitors | HEK293 hNpr1 GloSensor cGMP, ANP-stimulated luminescence | actives 1.6% (n = 76,000); calls by dose curve; also: nearly all actives have a fitted effect of over 60% in size
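HEK293 cells stably expressing human Npr1 and cGMP GloSensor pGS-40F, loaded 2 h with 2% GloSensor reagent, given compound 30 min at room temperature. Luminescence read before and 20 min after 0.1 nM hNppA.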
HEK293 tox: cytotoxic compounds in HEK 293 cells | HEK 293 viability, ATP luminescence (CellTiter-Glo), 48-72 h | Potency, µM (titrated, usually from 115 µM), without a hit: top-dose activity change, negative = cytotoxicity, hits mostly inhibitors | actives 6.6% (n = 94,000); also: nearly all actives have a fitted effect of over 60% in size
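Viability of HEK 293 cells, plated at 250 cells/well, was judged by cellular ATP after compound treatment for 48 or 72 hr. Luminescence was imaged 10 min after CellTiter-Glo addition at room temperature.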
An asterisk follows results filed as active; i = inactive; ? = inconclusive; / = no result given; [ ] = another dose, or the depositor's remark. Sampled rows, rich in hits. Any-hit rate of the full collection: about 10%. Unless noted, calls follow the shape of the dose curve; as a rule, active = well fitted curve in the direction sought with a large enough effect; inconclusive = small, poorly fitted or top-dose-only effect, or another doubt; inactive = no such curve, though single readings can be large; an effect the other way counts as inactive or inconclusive. % is scaled to controls: 0 for no effect and ±100 for the full control effect; potency is read from the fitted curve at half-maximal effect.

SMILES | NIH3T3 tox | GPT2 inhibitor | FLuc inh | hNpr1 antagonist | HEK293 tox
Cc1noc2nc(C(C)C)cc(C(=O)NC3CCCc4c3[nH]c3c(Cl)cccc43)c12 (stereo not given) | ? | -7% | i | -2% | 35µM*
Cc1cccc(NC(=O)N2CCc3c(c4cc(F)ccc4n3C)C2)c1 | ? | i | ? | -15% | ?
Cn1ccnc1C(=O)NCC(=O)N1CCCCCNC(=O)CC1c1ccccc1 (stereo not given) | -15% | 3% | i | 7% | -15%
CC(=O)OC1CC(C)C2(CCC3(CC(=O)OC3O)O2)C2(C)CCCC(C)(C)C12 (stereo not given) | / | i | / | / | /
Cc1ccc(-c2cc(N3CCCN(C(=O)c4ccsc4)CC3)n[nH]2)cc1C | ? | -18% | i | 1% | ?
OC[C@@]1(O)CO[C@@H](OC[C@H]2O[C@@H](Oc3c[nH]c4ccccc34)[C@H](O)[C@@H](O)[C@@H]2O)[C@@H]1O | / | i | / | / | /
C1=C(c2cc(-c3cccc(N4CCOCC4)c3)cn3cncc23)CCOC1 | ? | ? | i | -5%[70.6 µM] | ?
O=c1c2nc(NCc3ccccc3)ccc2ncn1Cc1ccccc1 | 35µM* | -1%[88.5 µM] | i | 2%[70.6 µM] | ?
O=C(c1ccc2ncccc2c1)N1CC[C@@H]2CN(Cc3ccccc3)[C@@H]2C1 | -13% | 1% | / | / | -2%
O=C(NCCc1ccc(Cl)cc1)C1CCN(Cc2ccccc2-c2ccccc2F)CC1 | ? | / | / | / | 32µM*
Cc1ccccc1C(=O)N1CCCN(c2cc(-c3ccc(Cl)cc3)[nH]n2)CC1 | ? | -21% | i | ? | ?
Cc1cc(C)cc(-c2ccc(CN3CCCC(NC(=O)C4CCCC4)C3)cc2)c1 (stereo not given) | -19% | -9% | / | / | -16%
Cc1ccc(-c2cccc(CN3CCCC3C(=O)NCc3cccc(C(F)(F)F)c3)c2)cc1Cl (stereo not given) | 40µM* | / | / | / | 40µM*
COc1cccc(-c2nn(-c3ccccc3)c(OC(C)=O)c2-c2ccc(NC(=O)C3CCCC3)cc2)c1 | ? | 7.1µM* | i | -17% | ?
O=c1c(O)c(-c2ccc(O)cc2)oc2cc(O)cc(O)c12 | / | 24µM* | / | / | /
NC(=O)C(=O)N1CCN2C(=O)c3cc(-c4ccc(Cl)cc4)ccc3NC(=O)[C@@H]2C1 | ? | -6%[88.5 µM] | i | -1%[70.6 µM] | ?
O=C(N[C@H]1C[C@H]2C(=O)Nc3ccc(-c4cccs4)cc3C(=O)N2C1)c1ccccc1 | ? | i | i | ? | 32µM*
N#Cc1cccc(-c2c(C(=O)NCc3ccc(Cl)cc3)nc3sccn23)c1 | 35µM* | 4% | / | / | ?
O=C(Nc1cccc(-c2ccc(N3CCCC3)nn2)c1)Nc1c(F)cccc1F | ? | -25% | 14µM* | -17% | ?
COc1ccc2c(c1)c(CN1CCCC(c3nc(C(C)C)no3)CCNC(=O)CC1)cn2C(C)C (stereo not given) | ? | -25% | i | -20% | ?
CCc1ccccc1S(=O)(=O)N1CCC2(CC1)C(=O)N(CC)c1ccccc12 | ? | i | i | 1% | ?
O=C(Nc1ccc(Cl)cc1)N1CCCC(C(=O)N2CCC(c3nc4ncccc4[nH]3)C2)C1 (stereo not given) | -20% | i | / | / | -27%
O=C1[C@@H]2C[C@@H](O)CN2C2(CN(Cc3ccc(F)cc3)C2)C(=O)N1Cc1ccccc1 | i | 3%[88.5 µM] | i | 1%[70.6 µM] | 2%[172 µM]
COc1cccc(-c2nc(N3CCOCC3)cc3c2CN(Cc2ccccc2)C3=O)c1OC | -22% | -7% | i | 1% | ?
Cc1ccc(C(=O)N2CCC(n3cc(-c4nc(-c5ccccc5)no4)nn3)CC2)s1 | ? | i | i | ? | 45µM*
SMILES | NIH3T3 tox | GPT2 inhibitor | FLuc inh | hNpr1 antagonist | HEK293 tox
CC1(C)C(=O)N(Cc2ccccc2)[C@H]2CN(Cc3cccc(C(=O)O)c3)C[C@H]2[S+]1(=O)[O-] | ? | 1% | i | -2% | i
O=C(c1ccc(F)cc1)N1CCN(C(=O)c2cccc(-c3ccccn3)c2)CC1 | -34% | i | / | / | ?
Fc1ccc(CN2CC(N3CCc4ccccc43)C2)cc1 | -10%[138 µM] | -24%[88.5 µM] | / | / | -16%[172 µM]
CC(=O)Oc1c(-c2ccc(NC(=O)c3ccco3)cc2)c(-c2cccc(F)c2)nn1-c1ccc(C)cc1 | ? | 28µM* | i | -15% | ?
COc1ccc(CC(=O)NC2CCN(c3nccc(Nc4ccccc4F)n3)CC2)cc1 | 45µM* | i | / | / | ?
O=C(NC1CCC1)c1ccc2nccn2c1 | -2%[174 µM] | i | i | 0%[70.6 µM] | i
Cc1ccc(-c2nc(C(=O)N3CCN(c4ccc(Cl)cc4)CC3)no2)cc1 | -11% | i | ? | ? | -1%
COc1ccccc1C(=O)NC1CCCN(Cc2cccc(-c3ccc(C)c(Cl)c3)c2)C1 (stereo not given) | ? | -6% | / | / | 40µM*
COCCCNC(=O)CNC(=O)c1ccc(-c2cnc3ccccc3c2)cc1 | -40% | / | / | / | 79µM*
O=C(CCc1nc2ccccc2s1)N1CCCC1c1nc(CCOCC2CC2)no1 (stereo not given) | -4% | i | i | -2% | 0%
CCC(c1cccnc1)N(C)C(=O)c1cc(COc2ccccc2)[nH]n1 (stereo not given) | -15% | -8% | i | -1% | 79µM*
CCCC(O)CN1CCC(=O)N(Cc2ccccc2)Cc2cc(F)ccc21 (stereo not given) | ? | / | / | / | 79µM*
CCCCc1cc(C[C@H]2CNCC[C@H]2CC(=O)Nc2ccccc2)no1 | ? | i | i | -9%[70.6 µM] | 63µM*
O=C(CCc1cc2n(n1)CCCNC2)NCc1csc2c1CCCC2 | 0% | ? | i | 0% | -6%
COc1ccc(Nc2ccnc(N3CCC(NC(=O)NC4CCCC4)CC3)n2)cc1 | ? | 1% | / | / | ?
CNC(=O)C1(C)CN(Cc2ccccc2)Cc2ccc(Nc3ccccc3)nc21 (stereo not given) | ? | -1%[88.5 µM] | ? | ? | 79µM*
COC(=O)[C@@H]1CCCN1c1ccc(-c2nc(-c3ccccc3F)no2)cn1 | ? | -29% | ? | 14µM* | 40µM*
COc1ccc(Cl)cc1-c1ccc2c(c1)C(=O)N1CCN(C(=O)c3ccccc3)C[C@@H]1C(=O)N2 | ? | ? | i | 2% | 28µM*
Cc1ccc(C(=O)N2CCC(n3cc(-c4nc(-c5ccccc5)no4)nn3)CC2)cc1 | -17% | 4% | i | -21% | ?
Cc1ccc(CN2CCOc3ccc(CCC(=O)NCC4CC4)cc3C2)o1 | ? | 1% | / | / | ?
CS(=O)(=O)c1ccc(CN2C[C@H](O)C[C@H]2c2nc(-c3ccc(F)cc3)no2)cc1 | -12%[138 µM] | 4%[88.5 µM] | 45µM* | -3%[70.6 µM] | -25%[172 µM]
CC(=O)C1=C(O)C2c3c[nH]c4cccc(c34)CC2C(C)(C)N(C)C1=O (stereo not given) | / | i | / | / | /
CC1(C(=O)NCc2cccc(F)c2)COCc2cnc(Nc3ccccc3)nc21 (stereo not given) | ? | 1%[88.5 µM] | i | -25%[70.6 µM] | 89µM*
COc1ccc(Cn2c3c(c(=O)n2Cc2ccccc2)CCN(CC2CCOC2)C3)cc1 (stereo not given) | 28µM* | 3%[88.5 µM] | i | -20%[70.6 µM] | -29%[172 µM]
